Test systems include SK-MEL-2 melanoma; SN12C renal; UO-31 renal; TK-10 renal; ACHN renal; CAKI-1 renal; A498 renal; CCRF-CEM leukemia; MOLT-4 leukemia.
Common to all, as to test: NCI-60 one-dose screen, 48 h (100 = growth as untreated, 0 = no growth, -100 = all killed)
Common to all, as to settings: 10 µM unless noted

Molecules are shown by their SMILES. The panel holds about 83,000 compounds, 20% with a hit somewhere; the sample as a whole holds those more often.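 Results are percent growth after 48 hours of single-concentration exposure. 100 means growth as in untreated cells, lower positive values show inhibition; negative values down to -100 show cell death.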 Unmarked numbers belong to inactive results. Activity calls are given as the source filed them. How the source made its calls: active means growth percent below 10; inactive means the rest.

Turning to `O=[N+]([O-])c1ccc(O)c2ncccc12`, the growth in the experiment on SK-MEL-2 melanoma was 79.1%; in the experiment on SN12C renal, 35.9%; in the experiment with UO-31 renal, 60.3%; in the experiment on TK-10 renal, 83.2%; with ACHN renal, 51.8%; with CAKI-1 renal, 57%. Also, the growth was 96% in the experiment with A498 renal, 25.5% in the experiment on CCRF-CEM leukemia and 33.4% in the experiment with MOLT-4 leukemia.

Regarding `COC(=O)c1c2c(c(C)[n+]([O-])c1C)C(=O)C=C(NCc1cccc(OC)c1)C2=O`, the growth is -64.6% (active) in the experiment with SK-MEL-2 melanoma; -93.4% (active) with SN12C renal; -62.5% (active) with UO-31 renal; 4.5% (active) in the experiment with TK-10 renal; -81.5% (active) in the experiment on ACHN renal; -32.6% (active) in the experiment with CAKI-1 renal. In addition, the values for the growth in the experiment on CCRF-CEM leukemia and in the experiment on MOLT-4 leukemia were -17.1% (active) and -45.9% (active), respectively.

In the case of `CCOC(=O)c1[nH]c2cc(Cl)ccc2c1[C@@H](C(=O)NC(C)(C)C)N(CC)C(=O)CCCCC#Cc1cccc2c1CN(C1CCC(=O)NC1=O)C2=O` (stereo not given in full), the growth was -13.2% (active) with SK-MEL-2 melanoma; 24.4% in the experiment with SN12C renal; 0.0319% (active) in the experiment on UO-31 renal; 34.3% in the experiment on TK-10 renal; 13% with ACHN renal; 7.95% (active) with CAKI-1 renal. In addition, the growth in the experiment with CCRF-CEM leukemia is 13.7%; in the experiment on MOLT-4 leukemia it was 10.1%.

As for `O=C1/C(=C/c2ccc(Cl)cc2)CN(Cc2cn(CCCNc3ccnc4cc(Cl)ccc34)nn2)C/C1=C\c1ccc(Cl)cc1`, the growth was -35.2% (active) with SK-MEL-2 melanoma; -80.2% (active) in the experiment on SN12C renal; -98% (active) in the experiment on UO-31 renal; -56.6% (active) in the experiment on TK-10 renal; -99.3% (active) in the experiment on ACHN renal; -20.4% (active) with CAKI-1 renal. The growth is -61.3% (active) with A498 renal, -31.2% (active) in the experiment on CCRF-CEM leukemia and -16.7% (active) in the experiment on MOLT-4 leukemia.

As to `COC(=O)[C@@]12CC[C@@H](C)[C@]3(C[C@@H](c4ccoc4)OC3=O)[C@H]1CC[C@@H]1O[C@@]12C`, the growth in the experiment with SK-MEL-2 melanoma was 96.9%; in the experiment with SN12C renal, 98.8%; in the experiment with UO-31 renal, 78.9%; in the experiment on TK-10 renal it was 103%; with ACHN renal, 105%; with CAKI-1 renal, 94.4%. Besides, the growth with CCRF-CEM leukemia was 107%; in the experiment on MOLT-4 leukemia, 110%.

Take `CCC(=O)Nc1nnc(Cc2ccc(OC)c(OC)c2)s1`: the growth with SK-MEL-2 melanoma is -6.77% (active); with SN12C renal, 2.77% (active); with UO-31 renal, 19.6%; with TK-10 renal, -37.7% (active); in the experiment on ACHN renal, 4.03% (active); in the experiment with CAKI-1 renal it was -33.6% (active). Also, the growth with A498 renal is 85.2%; with CCRF-CEM leukemia it was 38.3%; with MOLT-4 leukemia, 48.9%.

As to `Clc1ccccc1Nc1ccc2nnc(-c3ccncc3)n2n1`, the growth with SK-MEL-2 melanoma is 100%; with SN12C renal, 87%; in the experiment with UO-31 renal, 89.5%; with TK-10 renal, 76.8%; in the experiment with ACHN renal, 96.6%; in the experiment on CAKI-1 renal, 86.1%. The growth in the experiment with A498 renal was 72.8%; in the experiment with CCRF-CEM leukemia it was 79.1%; in the experiment on MOLT-4 leukemia, 89.6%.

As for `Cc1nn(-c2ccccc2)c2nc3nc4c(c(N)c3c(-c3ccc(Cl)cc3)c12)CCC4`, the growth in the experiment on SK-MEL-2 melanoma was 96.8%; in the experiment on SN12C renal, 105%; in the experiment with UO-31 renal, 75.2%; in the experiment with TK-10 renal it was 105%; in the experiment on ACHN renal, 51.1%; in the experiment with CAKI-1 renal it was 93.1%. In addition, the growth with A498 renal was 92.4%; in the experiment with CCRF-CEM leukemia, 21.7%; in the experiment with MOLT-4 leukemia, 90.4%.

`Oc1ccc(Cl)cc1CNc1nc2ccccc2[nH]1`: the growth is 87.1% in the experiment with SK-MEL-2 melanoma; 61.1% in the experiment with SN12C renal; 56% with UO-31 renal; 88.2% with TK-10 renal; 57% with ACHN renal; 64% in the experiment on CAKI-1 renal. Moreover, the growth was 59.6% in the experiment with A498 renal, -21.4% (active) with CCRF-CEM leukemia and -25.1% (active) in the experiment on MOLT-4 leukemia.

With `C[C@]1(CO)C[C@@H](O)C[C@]2(C)[C@@H]1CC[C@@]13C[C@@H]4[C@@H](C[C@H]12)[C@]4(C)C3`, the growth in the experiment on SK-MEL-2 melanoma is 102%; in the experiment on SN12C renal it was 99.1%; in the experiment with UO-31 renal, 83.9%; with TK-10 renal, 103%; in the experiment on ACHN renal it was 97.7%; in the experiment with CAKI-1 renal, 89.5%. The growth was 116% in the experiment on CCRF-CEM leukemia and 108% in the experiment on MOLT-4 leukemia.

Consider `COc1ccc(NC(=O)c2ccc3c(c2)nc(-c2ccc(Cl)cc2)n3-c2cc(C(C)(C)C)[nH]n2)cc1`, for which the growth with SK-MEL-2 melanoma was 92.7%; in the experiment with SN12C renal it was 86%; in the experiment on UO-31 renal, 62.4%; in the experiment on TK-10 renal it was 75.8%; in the experiment on ACHN renal, 90.1%; in the experiment with CAKI-1 renal, 61%. In addition, the results for the growth in the experiment with A498 renal and in the experiment on MOLT-4 leukemia were 62.2% and 55.1%, respectively.

Regarding `COc1ccc(/C=C2\CN(Cc3cn(CCCNc4ccnc5cc(Cl)ccc45)nn3)C/C(=C\c3ccc(OC)c(OC)c3)C2=O)cc1OC`, the growth in the experiment with SK-MEL-2 melanoma was 27.7%; in the experiment with SN12C renal, -38% (active); with UO-31 renal, 33.2%; in the experiment on TK-10 renal, 14.3%; in the experiment on ACHN renal it was -38% (active); in the experiment with CAKI-1 renal, 31%. In addition, the growth in the experiment on A498 renal is 23.5%; in the experiment with CCRF-CEM leukemia, -15.2% (active); with MOLT-4 leukemia, -13% (active).

For the compound `COc1cc(/C=N/NC(=O)c2cnn3c2NC(c2ccccc2)C3)cc(OC)c1OC` (stereo not given), the growth in the experiment on SK-MEL-2 melanoma is 47.6%; in the experiment with SN12C renal, 87.4%; in the experiment with UO-31 renal, 68.9%; with TK-10 renal it was 85.7%; in the experiment with ACHN renal, 80.2%; in the experiment with CAKI-1 renal, 42.1%. Moreover, the growth with CCRF-CEM leukemia is 79.7%; in the experiment on MOLT-4 leukemia, 80.5%.

As to `COc1ccc(-n2ncc3c4nc(OC)c(S(=O)(=O)c5ccccc5)cc4ccc32)cc1`, the growth in the experiment on SK-MEL-2 melanoma was 65.9%; in the experiment on SN12C renal, 93%; in the experiment with UO-31 renal, 76.4%; in the experiment with TK-10 renal, 88.2%; in the experiment with ACHN renal, 44.2%; in the experiment on CAKI-1 renal, 88.7%. Further, the growth is 43.3% with A498 renal, 103% in the experiment on CCRF-CEM leukemia and 98.4% in the experiment on MOLT-4 leukemia.
